SMILES strings stand for the structures. Active and inactive are the calls of the source. The calls were made as follows: active = hit-call score of the fitted dose curve at least 0.9, where 1 is the maximum; inactive = score below 0.9.

Sequence of Transcription factor E2F1 (Homo sapiens) (Q01094 whole entry, looked up): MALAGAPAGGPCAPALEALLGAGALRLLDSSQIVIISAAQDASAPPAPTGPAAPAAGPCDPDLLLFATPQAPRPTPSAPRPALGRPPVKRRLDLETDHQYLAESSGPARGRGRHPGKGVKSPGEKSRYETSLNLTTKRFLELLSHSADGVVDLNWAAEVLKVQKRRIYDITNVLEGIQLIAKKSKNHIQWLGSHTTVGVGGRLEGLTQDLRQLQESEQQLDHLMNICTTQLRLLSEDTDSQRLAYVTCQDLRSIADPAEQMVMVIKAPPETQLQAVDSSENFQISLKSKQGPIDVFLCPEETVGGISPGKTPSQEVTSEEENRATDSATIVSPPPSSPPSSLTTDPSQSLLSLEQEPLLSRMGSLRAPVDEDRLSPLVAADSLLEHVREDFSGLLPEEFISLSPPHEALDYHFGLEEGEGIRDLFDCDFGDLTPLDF

The target in this test is Transcription factor E2F1 (Homo sapiens) (UniProt Q01094). Briefly: ATG_E2F_CIS: Attagene CIS-FACTORIAL HepG2 Assay for human E2F Transcription Factor 1 (AID 2282935). The following applies: HepG2 Attagene cis-reporter, E2F reporter RNA transcripts; actives raise or lower the signal. The method, then:
ATG_CIS is a cell-based, multiplexed-readout assay that uses HepG2, a human liver cell line, with measurements taken at 24 hours after chemical dosing in a 24-well plate.ATG_E2F_CIS is one of 52 assay component(s) measured or calculated from the ATG_CIS assay. It is designed to make measurements of mRNA induction, a form of inducible reporter, as detected with fluorescence intensity signals by Reverse transcription polymerase chain reaction (RT-PCR) and Capillary electrophoresis technology.Data from the assay component ATG_E2F_CIS was analyzed into 1 assay endpoint. This assay endpoint, ATG_E2F_CIS, was analyzed with bidirectional fitting relative to DMSO as the negative control and baseline of activity. Using a type of inducible reporter, measures of mRNA for gain or loss-of-signal activity can be used to understand the reporter gene at the transcription factor-level as they relate to the gene E2F1. Furthermore, this assay endpoint can be referred to as a primary readout, because this assay has produced multiple assay endpoints where this one serves a reporter gene function. To generalize the intended target to other relatable targets, this assay endpoint is annotated to the dna binding intended target family, where the subfamily is E2F transcription factor.
Human liver HepG2 cells are transiently transfected with multiple reporter transcription units (MRTUs) in 6-well plates using FuGene 6 reagent (Roche; 3 ml FuGene/1 mg DNA). The MRTU constructs are regulated by a cis-regulating element (promoter). […] A major difference between the CIS and TRANS system is that in CIS activities of endogenous TFs are measured, whereas the TRANS assay evaluates changes in activities of exogenous, chimeric NR-Gal4 proteins. […] At the end of 24 hour incubation, total RNA was isolated using TriZol reagent (Invitrogen). The isolated RNA is then reverse-transcribed using oligo(dT) primer and Mo-MLV reverse transcriptase (Invitrogen) with DNAse I (Ambion) treatment for 30 min. The one-tenth of the produced cDNA was amplified by PCR using Taq DNA polymerase (Invitrogen) and two reporter sequence-specific primers. The PCR products were fluorescently labeled by primer extension with 6-arboxyfluorescein (6-FAM) 5'-labeled reporter sequence-specific primer (2 min at 95 C, 20 s at 68 C and 10 min at 72 C) and these products were digested with 5U of HpaI (New England Biolabs) for 2h at 37 C. The fragments were purified using Qiaquick PCR columns (Qiagen), analyzed on an ABI 3130xL genetic analyzer (Applied Biosystems) with peak positions identified by using a set of X-rhodamine (ROX)-labeled MapMarker1000 molecular weight standards (BioVentures). The raw capillary electrophoresis data was processed using Attagraph software (Attagene).
Regarding `C=C(C)OC(C)=O`, the molecule was called inactive.

Consider `Nc1ccnc(=O)[nH]1`, for which the call was inactive.

With `Cc1noc(NS(=O)(=O)c2ccc(N)cc2)c1C`, the molecule was classed as inactive.

On to `N#CC1(N)CCCCC1`, for which the result was inactive.

In the case of `CC/C=C\C/C=C\C/C=C\CCCCCCCC(=O)OC`, the molecule was classed as inactive.

As to `CC1(C)CC(O)CC(C)(C)N1[O]`, the result was inactive.

Take `CCCCCCCCCC[N+](C)(CCCCCCCCCC)CCC[Si](OC)(OC)OC`: the outcome was inactive.

Take `O=C(O)c1ccc2c(c1)C(=O)OC2=O`: the result was inactive.

With `CCC1COC(=O)O1` (stereo not given), the outcome was inactive.

Consider `CC(C)(C)NC(=O)[C@H]1CC[C@H]2[C@@H]3CC[C@H]4NC(=O)C=C[C@]4(C)[C@H]3CC[C@]12C`, for which the result was inactive.

With `O=C(O)C(F)(F)C(F)(F)C(F)(F)C(F)(F)C(=O)O`, the molecule was called inactive.

With `CC(CCC(=O)O)(c1ccc(O)cc1)c1ccc(O)cc1`, the call was inactive.

As to `CC(C)=CCl`, the molecule was called inactive.

As for `CC1=CC(C)C(C=O)CC1` (stereo not given), the molecule was called inactive.

Take `CCOc1ccc(NC(N)=O)cc1`: the result was inactive.

Turning to `CCCCCCCCCC(C)=O`, the outcome was inactive.

As to `CC(=O)CCC=C(C)C`, the call was inactive.

For `CC1=CCC2CC1C2(C)C` (stereo not given), the call was inactive.

On to `CCCCC/C=C\C/C=C\CCCCCCCC(=O)O`, for which the result was inactive.

For the molecule `NC(=O)Nc1ccccc1`, the molecule was called inactive.

Regarding `O=C1CCCCCCCCCCC1`, the result was inactive.

In the case of `CCOC(=O)C1=NOC(c2ccccc2)(c2ccccc2)C1`, the call was inactive.

`CCCCc1ccc(Cl)cc1`: the result was inactive.

As to `CC(C)=CCCC(C)=CC#N`, the call was inactive.

On to `CCCC1CCCC(=O)O1` (stereo not given), for which the result was inactive.

Take `COC(=O)c1ccccc1C`: the result was inactive.

Consider `C[N+](C)(C)CCCNS(=O)(=O)C(F)(F)C(F)(F)C(F)(F)C(F)(F)C(F)(F)C(F)(F)C(F)(F)C(F)(F)F`, for which the result was inactive.

In the case of `Clc1cccnc1`, the result was inactive.

As for `CC(=O)OCCc1ccccc1`, the molecule was called inactive.

For `C=CCNCC=C`, the outcome was inactive.

Consider `[Cl][Eu]([Cl])[Cl]`, for which the molecule was classed as inactive.

Take `CC(C)[N+](C)(CCOC(=O)C1c2ccccc2Oc2ccccc21)C(C)C`: the molecule was called inactive.

On to `CO[Si](CCCS)(OC)OC`, for which the call was inactive.

On to `CC(CC(C)C)=NO`, for which the molecule was called inactive.

Regarding `CC1CC(=O)CC(C)(C)C1` (stereo not given), the call was inactive.

With `CC(C)(c1ccccc1)c1ccc(Nc2ccc(C(C)(C)c3ccccc3)cc2)cc1`, the outcome was inactive.

With `O=C1c2ccccc2C(=O)c2cc(S(=O)(=O)O)ccc21`, the molecule was called inactive.

Consider `Oc1ccc(-c2ccccc2)c(Cl)c1`, for which the outcome was inactive.

Take `Cc1cc(=O)[nH]c(=O)[nH]1`: the molecule was called inactive.

`C=CCOC(=O)c1ccc(C(=O)OCC=C)c(C(=O)OCC=C)c1`: the molecule was classed as inactive.

These data come from PubChem BioAssay (EPA / NIEHS).
